# Records with an inconclusive call do not appear. A number with no mark means an inactive call. Calls of active or inactive are those of the source. Calls come from the whole dose curve; as a rule, active = well fitted inhibition curve with a large enough effect; inconclusive = small, poorly fitted or top-dose-only effect; inactive = flat fitted curve, though single readings scatter.
# System: NIH3T3
# Test: Cytotoxic Profiling of Annotated Libraries Using Quantitative High-Throughput Screening (AID 1296008); for max response: % is set by controls: 0 for no effect and ±100 for the full control effect
# Settings: Five cell lines viability, CellTiter-Glo ATP luminescence, 48-72 h; max response: stronger effect = lower value
# How it was run: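 Cytotoxicity was measured as CellTiter-Glo ATP luminescence, read after 10 min at room temperature. Compound treatment of the cells lasted 48 or 72 hr at 37 degrees Celsius in a qHTS format.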
# Note: nearly all actives have a fitted effect of over 60% in size.
Structure (SMILES),outcome,max response
N=C(N)c1ccc(OCCCOc2ccc(C(=N)N)cc2)cc1,inactive,
O=C(OCC(COC(=O)c1cccnc1)(COC(=O)c1cccnc1)COC(=O)c1cccnc1)c1cccnc1,inactive,
O=C(O)c1ccccc1Nc1cc(Cl)ccc1C(=O)O,,-15.4%
CCO[C@H](Cc1ccc(OCCc2ccc(OS(C)(=O)=O)cc2)cc1)C(=O)O,,-1.31%
C=CC[N+]1([C@H]2C[C@H]3[C@@H]4CC[C@H]5C[C@H](OC(C)=O)[C@@H](N6CCCCC6)C[C@]5(C)[C@H]4CC[C@]3(C)[C@H]2OC(=O)CC)CCCCC1,,-0.979%
CC(CCc1ccc2c(c1)OCO2)NN (configuration not stated),inactive,
C[C@@]12CCC[C@H]1[C@@H]1CC[C@H]3C[C@@H](O)CC[C@]3(C)[C@H]1CC2,,0.76%
Nc1c[n+](N2CCOCC2)no1,inactive,
CC(C(=O)O)c1ccc(/C=C2\CCCCC2=O)cc1 (configuration not stated),,3.05%
O=C(CCCCC(=O)Nc1c(I)cc(I)c(C(=O)O)c1I)Nc1c(I)cc(I)c(C(=O)O)c1I,,4.23%
NC(=O)COCCN1CCN(C(c2ccccc2)c2ccc(Cl)cc2)CC1 (configuration not stated),inactive,
C1=CC2C3C=CC(C3)C2C1 (configuration not stated),,0.366%
CCOC(=O)OCC/C(SC(=O)OCC)=C(\C)N(C=O)Cc1cnc(C)nc1N,inactive,
COc1cc(NS(=O)(=O)c2ccc(N)cc2)nc(C)n1,,4.73%
CCC(C(=O)NC(=O)NC(C)=O)c1ccccc1 (configuration not stated),,-7.72%
O=P(O)(O)OCC(O)CO (configuration not stated),inactive,
CC(=O)OCC(=O)[C@@]1(O)CCC2C3CCC4=CC(=O)CC[C@]4(C)C3[C@@H](O)C[C@@]21C (some centres not stated),,0.645%
Cc1ncc(CO)c(CO)c1O,,-3.24%
C[N+]1(CC2COC(c3ccccc3)(c3ccccc3)O2)CCCCC1 (configuration not stated),,-38.8%
CN1C(=O)c2ccccc2C1=O,,-7.13%

Structure (SMILES),outcome,max response
Cc1ccc(O)cc1,,0.99%
CC1(C)S[C@@H]2[C@H](NC(=O)C(c3ccccc3)S(=O)(=O)O)C(=O)N2[C@H]1C(=O)O (some centres not stated),,2.04%
Cc1nc([N+](=O)[O-])cn1-c1ccc([N+](=O)[O-])cc1,inactive,
OCCCc1ccccc1,inactive,
CN1C(CSCC(F)(F)F)Nc2cc(Cl)c(S(N)(=O)=O)cc2S1(=O)=O (configuration not stated),inactive,
Cc1ccccc1N1CCN(CCc2nnc3n2CCCC3)CC1,,4.77%
O=C(O)c1[nH]n(-c2ccc(S(=O)(=O)O)cc2)c(=O)c1N=Nc1ccc(S(=O)(=O)O)cc1,,-0.37%
C[N+](C)(CCOc1ccccc1)Cc1cccs1,,-2.33%
CC(=O)CC/C=C(\C)CC/C=C(\C)CC/C=C(\C)CCC=C(C)C,,-3.99%
CCCCC(CC)COC(=O)c1ccccc1C(=O)O (configuration not stated),,-2.08%
CC(=O)OCC[N+](C)(C)C,,3.81%
CCOc1ccc(NS(=O)(=O)c2ccc(N)cc2)nn1,,3.16%
CC(C)C(C)(C)C(C)(C)C(C)(C)S,,-4.3%
C=CCOc1cc(Cl)ccc1C(=O)NCCN(CC)CC,,1.31%
Cn1cc(S(C)=O)c(=O)c2ccc(F)cc21 (configuration not stated),inactive,
Nc1nnnn1-c1ccccc1,,-4.79%
OC[C@]1(O)OC[C@@H](O)[C@H](O)[C@@H]1O,inactive,
O=C(O)Cc1ccc(OCCNC[C@H](O)c2ccccc2)cc1,,0.971%
O=C(O)c1ccccc1S,,1.26%

# System: HACAT
# Test: qHTS assay to identify novel small-molecules to repurpose for Merkel cell carcinoma treatment (AID 1296009)
# Settings: MCC and control cell lines, CellTiter-Glo viability, 72 h; at 44.8 µM (top of the series) unless noted
# How it was run: (§1)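 After compound transfer in DMSO, plates were kept 72 hr at 37 degree celsius. Luminescent ATP signal from CellTiter-Glo served as viability measure, normalized against DMSO and no-cell controls.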
row,Structure (SMILES),outcome
1,N=C(N)c1ccc(OCCCOc2ccc(C(=N)N)cc2)cc1,inactive
2,O=C(OCC(COC(=O)c1cccnc1)(COC(=O)c1cccnc1)COC(=O)c1cccnc1)c1cccnc1,inactive
3,O=C(O)c1ccccc1Nc1cc(Cl)ccc1C(=O)O,inactive [at 17.4 µM]
4,CCO[C@H](Cc1ccc(OCCc2ccc(OS(C)(=O)=O)cc2)cc1)C(=O)O,inactive
5,CC(C(=O)O)c1ccc(/C=C2\CCCCC2=O)cc1 (configuration not stated),inactive
6,CCC(C(=O)NC(=O)NC(C)=O)c1ccccc1 (configuration not stated),inactive
7,Cc1ncc(CO)c(CO)c1O,inactive
8,Cc1ccc(O)cc1,inactive
9,Cc1nc([N+](=O)[O-])cn1-c1ccc([N+](=O)[O-])cc1,inactive
10,O=C(O)c1[nH]n(-c2ccc(S(=O)(=O)O)cc2)c(=O)c1N=Nc1ccc(S(=O)(=O)O)cc1,inactive
11,C=CCOc1cc(Cl)ccc1C(=O)NCCN(CC)CC,inactive

# System: HEK293T
# Test: as above
# Settings: MCC and control cell lines, CellTiter-Glo viability, 72 h; at 44.8 µM (top of the series) unless noted
# How it was run: as §1
row,Structure (SMILES),outcome
1,CC(CCc1ccc2c(c1)OCO2)NN (configuration not stated),inactive
2,C[C@@]12CCC[C@H]1[C@@H]1CC[C@H]3C[C@@H](O)CC[C@]3(C)[C@H]1CC2,inactive
3,Nc1c[n+](N2CCOCC2)no1,inactive
4,O=C(CCCCC(=O)Nc1c(I)cc(I)c(C(=O)O)c1I)Nc1c(I)cc(I)c(C(=O)O)c1I,inactive
5,C1=CC2C3C=CC(C3)C2C1 (configuration not stated),inactive [at 92 µM]
6,COc1cc(NS(=O)(=O)c2ccc(N)cc2)nc(C)n1,inactive
7,Cc1ccccc1N1CCN(CCc2nnc3n2CCCC3)CC1,inactive
8,CC(=O)CC/C=C(\C)CC/C=C(\C)CC/C=C(\C)CCC=C(C)C,inactive
9,CCCCC(CC)COC(=O)c1ccccc1C(=O)O (configuration not stated),inactive [at 92 µM]
10,CC(=O)OCC[N+](C)(C)C,inactive
11,CCOc1ccc(NS(=O)(=O)c2ccc(N)cc2)nn1,inactive
12,OC[C@]1(O)OC[C@@H](O)[C@H](O)[C@@H]1O,inactive
